From PubChem BioAssay AID936 (University of Pittsburgh Molecular Library Screening Center, 2007)

assay: H2O2 production by redox-active compounds – biochemical, 1 mM DTT, artefact control for Plk1 PBD inhibitor project, dose response (AID 936); settings: Redox cycling H2O2 generation, cell-free; call rule not given here

EC50, inactive:
O=C(O)COc1ccc(Br)cc1/C=N/O > 50 µM, CCC(Sc1nc2n[nH]c(C)c2c(=N)n1-c1cccc(Cl)c1)C(=O)NCCOC (stereo not drawn) > 50 µM, O=C1C(C2=C(O)c3ccccc3C2=O)=Nc2ccccc21 > 50 µM
